37 molecules from the supplement of paper PMC4954754 can be followed below.

Structures are written as SMILES. Several values for one entry are separate records, joined by “and”; a condition that tells them apart may be missing. Equal values may be shown once. ± gives the uncertainty stated by the source.

One assay concerns HEK293T-Rex XBP1-RLuc. Put plainly: XBP1-RLuc splicing reporter activation, triplicate, relative to 500 nM thapsigargin (% of thapsigargin); higher = stronger IRE1/XBP1s reporter activation. The note with it: 6.8 µM; 18 h; screen: confirmation. The procedure: (§1)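 HEK293T-Rex cells stably expressing the ERSE-firefly luciferase (BiP promoter, ATF6-preferring) or XBP1-splicing Renilla luciferase (IRE1/XBP1s) reporter, 1536-well plates, compound at 6.8 µM for 18 hr at 37 °C; luminescence read […] and expressed as % activation = 100*(compound - median DMSO)/(median 500 nM thapsigargin - median DMSO). Primary screen was single-pass; confirmation screen in triplicate (mean ± SD).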

The next assay relates to HEK293T-Rex ERSE-FLuc. Put plainly: ERSE-FLuc reporter activation, triplicate confirmation, relative to 500 nM thapsigargin (% of thapsigargin); higher = stronger ATF6/ERSE reporter activation. The settings on record: 6.8 µM; 18 h; screen: confirmation. How it is done:
as §1

In the case of `Cc1ccc(NC(=S)NC(=O)C(=O)Nc2ccccc2)cc1`, the “XBP1-RLuc splicing reporter activation” value in the assay with HEK293T-Rex XBP1-RLuc was 58.6 ± 3.3. The same molecule had an ERSE-FLuc reporter activation in the assay on HEK293T-Rex ERSE-FLuc of 139 ± 11.

Take `O=C(Nc1ccc2c(c1)OCCO2)C(=O)Nc1ccccc1Cl`: the “XBP1-RLuc splicing reporter activation” value in the assay on HEK293T-Rex XBP1-RLuc is -0.329 ± 3.7. In the assay on HEK293T-Rex ERSE-FLuc, this molecule came in with an ERSE-FLuc reporter activation of 27 ± 5.6.

As for `Nc1ccccc1NC(=O)c1ccc(C(F)(F)F)cc1`, the “XBP1-RLuc splicing reporter activation” value in the assay with HEK293T-Rex XBP1-RLuc was found to be 11.1 ± 2.7. Also, in the assay with HEK293T-Rex ERSE-FLuc, the ERSE-FLuc reporter activation stood at 27.2 ± 5.7.

On to `Cc1ccc(NC(=O)/C=C/c2ccco2)nc1`, for which the “XBP1-RLuc splicing reporter activation” value with HEK293T-Rex XBP1-RLuc amounted to 5.22 ± 0.94. Further, the ERSE-FLuc reporter activation in the assay with HEK293T-Rex ERSE-FLuc stood at 27.9 ± 7.1.

For the molecule `COc1ccc(C2=Nn3c(nnc3-c3ccc(OC)cc3)SC2)cc1`, in the assay with HEK293T-Rex XBP1-RLuc, the “XBP1-RLuc splicing reporter activation” value is 10.4 ± 1.3. In addition, the ERSE-FLuc reporter activation in the assay with HEK293T-Rex ERSE-FLuc came out at 30.7 ± 4.3.

For `COc1ccc(/C=C/c2nc3cc([N+](=O)[O-])ccc3s2)cc1O`, the “XBP1-RLuc splicing reporter activation” value in the assay on HEK293T-Rex XBP1-RLuc was 4.47 ± 0.66. In the assay with HEK293T-Rex ERSE-FLuc, this molecule returned an ERSE-FLuc reporter activation of 25.5 ± 3.9.

For the molecule `Cc1ccc(O)c(NC(=O)c2cc(C(C)C)on2)c1`, the “XBP1-RLuc splicing reporter activation” value with HEK293T-Rex XBP1-RLuc is 12.7 ± 0.5. This molecule also came in with an ERSE-FLuc reporter activation in the assay on HEK293T-Rex ERSE-FLuc of 44.6 ± 1.3.

Take `CC(C)NC(=O)c1cc(-c2ccc(O)cc2)on1`: in the assay on HEK293T-Rex XBP1-RLuc, the “XBP1-RLuc splicing reporter activation” value was determined as 18.5 ± 1.6. The same molecule displayed an ERSE-FLuc reporter activation in the assay with HEK293T-Rex ERSE-FLuc of 25.8 ± 3.

As to `COc1cc2ccccc2cc1C(=O)N/N=C/c1cccs1`, the “XBP1-RLuc splicing reporter activation” value in the assay with HEK293T-Rex XBP1-RLuc is 3.81 ± 0.66. Also, the ERSE-FLuc reporter activation in the assay on HEK293T-Rex ERSE-FLuc came to 25.7 ± 4.6.

Turning to `NC(=O)c1c(NC(=O)c2cccc3ccccc23)sc2c1CCC2`, the “XBP1-RLuc splicing reporter activation” value in the assay on HEK293T-Rex XBP1-RLuc was 9.06 ± 0.86. In addition, in the assay with HEK293T-Rex ERSE-FLuc, the ERSE-FLuc reporter activation amounted to 32 ± 1.6.

For `O=C(N/N=C/c1cccc2ccccc12)c1ccc2c(c1)OCO2`, the “XBP1-RLuc splicing reporter activation” value in the assay on HEK293T-Rex XBP1-RLuc was determined as 5.9 ± 3.2. In the assay with HEK293T-Rex ERSE-FLuc, this molecule showed an ERSE-FLuc reporter activation of 29.9 ± 4.3.

Regarding `CCCCCC(=O)Nc1ccc(C(=O)Nc2ccccc2O)cc1`, in the assay on HEK293T-Rex XBP1-RLuc, the “XBP1-RLuc splicing reporter activation” value was 9.29 ± 0.42. This molecule also returned an ERSE-FLuc reporter activation in the assay on HEK293T-Rex ERSE-FLuc of 44.9 ± 11.

`Nc1ccccc1NC(=O)c1ccc(C(=O)Nc2ccccc2N)cc1`: the “XBP1-RLuc splicing reporter activation” value in the assay with HEK293T-Rex XBP1-RLuc was found to be 4.04 ± 0.55. The same molecule yielded an ERSE-FLuc reporter activation in the assay with HEK293T-Rex ERSE-FLuc of 25.1 ± 3.8.

As for `O=C(NC(c1ccccc1)c1ccccc1)c1csc(-c2cnccn2)n1`, the “XBP1-RLuc splicing reporter activation” value in the assay on HEK293T-Rex XBP1-RLuc is 19 ± 0.61. In the assay on HEK293T-Rex ERSE-FLuc, this molecule had an ERSE-FLuc reporter activation of 30.5 ± 7.8.

On to `Cc1ccc(O)c(NC(=O)c2cc(-c3ccc(O)cc3)on2)c1`, for which, in the assay on HEK293T-Rex XBP1-RLuc, the “XBP1-RLuc splicing reporter activation” value is 22.4 ± 1.8. In the assay on HEK293T-Rex ERSE-FLuc, this molecule registered an ERSE-FLuc reporter activation of 54.1 ± 9.

As to `Cc1nn(-c2ccc(F)cc2)c2ncc(C(=O)NCc3ccco3)c(Cl)c12`, in the assay on HEK293T-Rex XBP1-RLuc, the “XBP1-RLuc splicing reporter activation” value came to 110 ± 9.1. This molecule also came in with an ERSE-FLuc reporter activation in the assay with HEK293T-Rex ERSE-FLuc of 54.5 ± 3.9.

`Cc1ccc2c(N)c(C(=O)c3ccc4c(c3)OCO4)sc2n1`: the “XBP1-RLuc splicing reporter activation” value in the assay on HEK293T-Rex XBP1-RLuc came out at 5.3 ± 0.72. The molecule also displayed an ERSE-FLuc reporter activation with HEK293T-Rex ERSE-FLuc of 35.9 ± 4.3.

`COc1ccc(-c2cnnc(N/N=C/c3ccc(O)c(O)c3)n2)cc1`: the “XBP1-RLuc splicing reporter activation” value in the assay on HEK293T-Rex XBP1-RLuc was 24 ± 2.2. Further, the ERSE-FLuc reporter activation in the assay on HEK293T-Rex ERSE-FLuc worked out at 35.9 ± 7.5.

For the molecule `Cc1ccc(/C=N/NC(=O)c2cccc(F)c2)cc1`, the “XBP1-RLuc splicing reporter activation” value in the assay with HEK293T-Rex XBP1-RLuc came to 2.01 ± 0.32. In the assay on HEK293T-Rex ERSE-FLuc, the ERSE-FLuc reporter activation was found to be 27.1 ± 7.8.

`Cc1cc(C)c2nc3sc(C(=O)N4CCCCC4)c(N)c3cc2c1`: the “XBP1-RLuc splicing reporter activation” value in the assay on HEK293T-Rex XBP1-RLuc worked out at 1.34 ± 0.73. In the assay with HEK293T-Rex ERSE-FLuc, the ERSE-FLuc reporter activation turned out to be 32.5 ± 8.

For the molecule `NC(=O)c1c(NC(=O)COc2ccccc2)sc2c1CCC2`, in the assay with HEK293T-Rex XBP1-RLuc, the “XBP1-RLuc splicing reporter activation” value is -0.209 ± 0.99. Also, the ERSE-FLuc reporter activation in the assay on HEK293T-Rex ERSE-FLuc worked out at 27.1 ± 3.2.

Regarding `CCOc1cccc(/C=C2\NC(=S)N(C)C2=O)c1O`, the “XBP1-RLuc splicing reporter activation” value with HEK293T-Rex XBP1-RLuc was -2.09 ± 0.54. The molecule further returned an ERSE-FLuc reporter activation with HEK293T-Rex ERSE-FLuc of 26.2 ± 29.

As to `Oc1cccc(/C=N/Nc2ccc(Cl)nn2)c1O`, in the assay on HEK293T-Rex XBP1-RLuc, the “XBP1-RLuc splicing reporter activation” value was 19 ± 1.9. Further, in the assay with HEK293T-Rex ERSE-FLuc, the ERSE-FLuc reporter activation was 35 ± 6.

For `O=[N+]([O-])c1ccccc1NC(=S)N/N=C/c1ccc(O)c(O)c1`, in the assay with HEK293T-Rex XBP1-RLuc, the “XBP1-RLuc splicing reporter activation” value is 8.61 ± 0.81. Further, the ERSE-FLuc reporter activation in the assay with HEK293T-Rex ERSE-FLuc amounted to 33.2 ± 4.3.

On to `O=c1cc(-c2ccc(O)c(O)c2)oc2cc(O)cc(O)c12`, for which the “XBP1-RLuc splicing reporter activation” value in the assay with HEK293T-Rex XBP1-RLuc was 16.5 and 14.4. Moreover, the ERSE-FLuc reporter activation with HEK293T-Rex ERSE-FLuc is 46 and 36.9.

Take `COc1ccc(N(C(=O)c2ccccc2)S(=O)(=O)c2cc(OC)ccc2OC)cc1`: in the assay on HEK293T-Rex XBP1-RLuc, the “XBP1-RLuc splicing reporter activation” value is 59.2 ± 7.4. This molecule also returned an ERSE-FLuc reporter activation with HEK293T-Rex ERSE-FLuc of 103 ± 9.2.

Regarding `CC(=O)Oc1ccc2cc(NC(=O)c3ccc(C)cc3)c(=O)oc2c1`, in the assay on HEK293T-Rex XBP1-RLuc, the “XBP1-RLuc splicing reporter activation” value is 12.1 ± 1.8. In the assay with HEK293T-Rex ERSE-FLuc, the ERSE-FLuc reporter activation was found to be 29.7 ± 6.

For `Cc1ccc2nc(/C(C#N)=C/c3ccc(O)cc3)[nH]c2c1`, the “XBP1-RLuc splicing reporter activation” value in the assay on HEK293T-Rex XBP1-RLuc was 13.8 ± 1.6. This molecule yielded an ERSE-FLuc reporter activation with HEK293T-Rex ERSE-FLuc of 30.3 ± 3.

As to `N#Cc1c(NC(=O)c2ccc3c(c2)OCO3)sc2c1CCCC2`, the “XBP1-RLuc splicing reporter activation” value in the assay on HEK293T-Rex XBP1-RLuc amounted to 2.57 ± 0.57. The molecule further came in with an ERSE-FLuc reporter activation in the assay with HEK293T-Rex ERSE-FLuc of 28.7 ± 6.8.

On to `O=C1/C(=C/c2ccc(O)c(O)c2)SC(=S)N1c1ccc(O)cc1`, for which the “XBP1-RLuc splicing reporter activation” value in the assay with HEK293T-Rex XBP1-RLuc was 14.6 ± 1.1. Besides, the ERSE-FLuc reporter activation in the assay with HEK293T-Rex ERSE-FLuc was determined as 30.5 ± 8.2.

As for `COc1ccc(/C=N/NC(=O)c2cccc(F)c2)cc1Br`, in the assay with HEK293T-Rex XBP1-RLuc, the “XBP1-RLuc splicing reporter activation” value amounted to 1.01 ± 0.87. In addition, the ERSE-FLuc reporter activation with HEK293T-Rex ERSE-FLuc came out at 35.4 ± 1.5.

As for `O=C1c2cc(O)ccc2-c2ccc(O)cc21`, the “XBP1-RLuc splicing reporter activation” value with HEK293T-Rex XBP1-RLuc stood at 17.8 ± 0.69. Further, the ERSE-FLuc reporter activation with HEK293T-Rex ERSE-FLuc amounted to 25.6 ± 6.

On to `COc1ccc2c(Cl)c(C(=O)Nc3ccccc3C(N)=O)sc2c1`, for which the “XBP1-RLuc splicing reporter activation” value with HEK293T-Rex XBP1-RLuc came to 4.82 ± 1.1. In the assay with HEK293T-Rex ERSE-FLuc, the ERSE-FLuc reporter activation came out at 31.6 ± 1.1.

As for `COc1cccc(-c2cc(C(=O)Nc3cc(C)ccc3O)no2)c1`, the “XBP1-RLuc splicing reporter activation” value in the assay with HEK293T-Rex XBP1-RLuc stood at 12.6 ± 4.8. The ERSE-FLuc reporter activation in the assay with HEK293T-Rex ERSE-FLuc was determined as 43.9 ± 11.

For the molecule `CC(=O)c1cccc(Nc2nc(-c3ccc(O)c(O)c3)cs2)c1`, the “XBP1-RLuc splicing reporter activation” value in the assay with HEK293T-Rex XBP1-RLuc came out at 21.8 ± 1.3. In the assay on HEK293T-Rex ERSE-FLuc, this molecule came in with an ERSE-FLuc reporter activation of 31.6 ± 5.1.

For `O=c1[nH]c(COc2ccccc2)nc2sc3c(c12)CCCC3`, in the assay with HEK293T-Rex XBP1-RLuc, the “XBP1-RLuc splicing reporter activation” value turned out to be 4.82 ± 0.69. This molecule came in with an ERSE-FLuc reporter activation in the assay with HEK293T-Rex ERSE-FLuc of 39 ± 5.3.

For the molecule `Nc1nc(Nc2ccc(Cl)c(Cl)c2)nc2ccccc12`, the “XBP1-RLuc splicing reporter activation” value with HEK293T-Rex XBP1-RLuc is 11.3 ± 0.79. In the assay on HEK293T-Rex ERSE-FLuc, this molecule returned an ERSE-FLuc reporter activation of 43.5 ± 3.9.
